# Some of the results follow. A number with no mark means an inactive call. Calls of active or inactive are those of the source.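 How the source made its calls: active means mean activity change at or below -40%, meaning activation of 40% or more, at 20 µM; inactive means the rest.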
# Biological target: Apoptotic protease-activating factor 1 (Homo sapiens) (UniProt O14727)
# Experiment: Apaf-1 activators, single-dose retest, confirmation, biochemical, fluorescence, DEVD-Rh110, 20 µM (AID 504617)
# Conditions: reconstituted apoptosome caspase-3 activity, at 20 µM, stronger effect = lower value
# Sequence of Apoptotic protease-activating factor 1 (Homo sapiens) (O14727 whole entry, looked up): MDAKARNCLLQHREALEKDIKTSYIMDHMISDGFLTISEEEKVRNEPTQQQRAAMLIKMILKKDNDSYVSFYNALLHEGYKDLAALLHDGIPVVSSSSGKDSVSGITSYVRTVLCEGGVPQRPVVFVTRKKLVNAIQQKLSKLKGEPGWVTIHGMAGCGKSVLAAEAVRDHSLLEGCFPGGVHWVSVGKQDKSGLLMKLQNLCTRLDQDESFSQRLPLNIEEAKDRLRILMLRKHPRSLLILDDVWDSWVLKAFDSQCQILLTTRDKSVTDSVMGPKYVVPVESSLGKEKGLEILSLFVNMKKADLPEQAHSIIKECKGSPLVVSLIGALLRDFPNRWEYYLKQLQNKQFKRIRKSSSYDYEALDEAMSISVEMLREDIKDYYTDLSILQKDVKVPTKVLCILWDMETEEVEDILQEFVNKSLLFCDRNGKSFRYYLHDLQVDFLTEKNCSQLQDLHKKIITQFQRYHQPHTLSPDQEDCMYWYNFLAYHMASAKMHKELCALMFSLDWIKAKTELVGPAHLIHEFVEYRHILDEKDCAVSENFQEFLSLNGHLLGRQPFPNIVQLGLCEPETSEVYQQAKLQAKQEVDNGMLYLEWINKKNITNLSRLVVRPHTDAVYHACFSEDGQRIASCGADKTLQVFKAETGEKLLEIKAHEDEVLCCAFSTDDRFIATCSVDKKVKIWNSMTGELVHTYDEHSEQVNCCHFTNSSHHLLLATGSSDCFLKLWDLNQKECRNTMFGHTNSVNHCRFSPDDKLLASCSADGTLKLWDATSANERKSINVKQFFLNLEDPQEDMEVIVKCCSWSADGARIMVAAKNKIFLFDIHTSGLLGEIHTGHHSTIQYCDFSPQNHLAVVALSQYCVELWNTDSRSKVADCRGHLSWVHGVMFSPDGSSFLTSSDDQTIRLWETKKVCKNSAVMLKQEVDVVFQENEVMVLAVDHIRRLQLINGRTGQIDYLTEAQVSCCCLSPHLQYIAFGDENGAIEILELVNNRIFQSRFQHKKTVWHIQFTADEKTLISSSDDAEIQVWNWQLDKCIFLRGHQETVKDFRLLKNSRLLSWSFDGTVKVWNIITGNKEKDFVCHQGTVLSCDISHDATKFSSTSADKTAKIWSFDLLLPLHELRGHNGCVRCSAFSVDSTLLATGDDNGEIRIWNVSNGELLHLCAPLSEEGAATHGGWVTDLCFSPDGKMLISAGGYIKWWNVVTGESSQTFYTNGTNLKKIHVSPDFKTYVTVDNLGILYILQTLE
row,Structure (SMILES),"activity change, negative = activation"
1,Cc1ccc(S(=O)(=O)N2CCOCC2)cc1C(=O)NC(=S)N(Cc1ccccc1)C(C)C,16.4%
2,COc1ccc(S(=O)(=O)N2CCCCC2)cc1NC(=O)c1cc([N+](=O)[O-])ccc1N1CCOCC1,13.5%
3,CN(C)S(=O)(=O)c1ccc(C(=O)NCCN=C2NS(=O)(=O)c3ccccc32)cc1,4.07%
4,Nc1cc(C(F)(F)F)ccc1N1CCOCC1,16.7%
5,CC(=O)CCC(=O)c1ccc2ccccc2c1,13.2%
6,COC(CNC(=O)Cn1ncc2ccsc2c1=O)OC,10.8%
7,O=C(CSc1ccc(-c2ccc(-n3cccn3)cc2)nn1)Nc1ccc([N+](=O)[O-])cc1,8.16%
8,COc1ccc2c(c1)CCNC2Cc1ccc(OC)c(O)c1 (stereo unspecified),12.2%
9,CC(=O)NC(=S)NNC(=O)c1ccc(Br)cc1,17.7%
10,CC(C)N1CCC(NC(=O)Nc2ccccc2)CC1,9.51%
11,C=C(C)C(=O)Nc1cccc(C2=NOC3(C2)C[C@H](C(N)=O)N(C(=O)C(c2ccccc2)c2ccccc2)C3)c1 (stereo partly specified),-78.6% (active)
12,N#CC1(C#N)C(C(=O)C23CC4CC(CC(C4)C2)C3)C12CCOCC2 (stereo unspecified),6.87%
13,C=CC1=C(C(=O)O)N2C(=O)[C@@H](NC(=O)/C(=N/OCC(=O)O)c3csc(N)n3)[C@H]2SC1,-113% (active)
14,Cc1cc(NC(=O)c2cccc(N3C(=O)CCC3=O)c2)no1,4.77%
15,CC(C)OCCCNC(=S)N1CCC(C(=O)c2ccc3c(c2)OCCO3)CC1,17.5%
16,O=c1[nH]c2c(c(=O)n1Cc1ccccc1)CCC2,11%
17,C=CC1=C(C(=O)O)N2C(=O)[C@@H](NC(=O)/C(=N\OCC(=O)O)c3csc(N)n3)[C@H]2SC1,-114% (active)
18,Cc1ccc(Nc2nc(CSc3nnc(-c4ccncc4)n3-c3ccccc3C)cs2)cc1,26.5%
19,COc1ccccc1OCC(=O)Nc1c2c(nn1-c1ccc(F)cc1)CS(=O)(=O)C2,9.31%
20,CCOCCc1c(O)nc(SCC(=O)NCc2ccco2)[nH]c1=O,7%
21,Brc1ccc(/C=N/N2CCN(C3c4ccccc4-c4ccccc43)CC2)s1,4.14%
